In PubChem BioAssay:
Calls of active or inactive are those of the source. Unless noted, the rule behind the calls is not given here.

Tests used:
[1] = resazurin metabolic signal in HepG2 cells – cell-based, resazurin fluorescence, 24 h, PK04 Diversity Set, profiling panel (AID 1172); settings: HepG2 viability, higher = more signal
[2] = budding yeast growth changes without added modifier – OD600, strain BY4716, 24 h, basal condition, primary screen (AID 1173); settings: S. cerevisiae BY4716 growth, OD600, 24 h; higher = more signal, called active from +8 up or from −8 down
[3] = viability profiling in MM1S myeloma cells – cell-based, resazurin fluorescence, basal, 24 h, PK04 Diversity Set, profiling panel (AID 1174); settings: higher = more signal, called active from +8 up or from −8 down;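 note: MM1S multiple myeloma cell line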
[4] = molecular target: Dihydroorotate dehydrogenase (quinone), mitochondrial (Plasmodium falciparum (isolate 3D7)) (UniProt Q08210); assay: inhibition of P. falciparum DHODH – biochemical, C-terminal His tag, absorbance 600 nm, primary screen (AID 1175); settings: PfDHODH enzyme, DCIP absorbance 600 nm; higher = more signal, called active from +8 up or from −8 down;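 note: recombinant parasite enzyme with a five histidine tag at its C terminus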
Sequence of Dihydroorotate dehydrogenase (quinone), mitochondrial (Plasmodium falciparum (isolate 3D7)) (Q08210 whole entry, looked up): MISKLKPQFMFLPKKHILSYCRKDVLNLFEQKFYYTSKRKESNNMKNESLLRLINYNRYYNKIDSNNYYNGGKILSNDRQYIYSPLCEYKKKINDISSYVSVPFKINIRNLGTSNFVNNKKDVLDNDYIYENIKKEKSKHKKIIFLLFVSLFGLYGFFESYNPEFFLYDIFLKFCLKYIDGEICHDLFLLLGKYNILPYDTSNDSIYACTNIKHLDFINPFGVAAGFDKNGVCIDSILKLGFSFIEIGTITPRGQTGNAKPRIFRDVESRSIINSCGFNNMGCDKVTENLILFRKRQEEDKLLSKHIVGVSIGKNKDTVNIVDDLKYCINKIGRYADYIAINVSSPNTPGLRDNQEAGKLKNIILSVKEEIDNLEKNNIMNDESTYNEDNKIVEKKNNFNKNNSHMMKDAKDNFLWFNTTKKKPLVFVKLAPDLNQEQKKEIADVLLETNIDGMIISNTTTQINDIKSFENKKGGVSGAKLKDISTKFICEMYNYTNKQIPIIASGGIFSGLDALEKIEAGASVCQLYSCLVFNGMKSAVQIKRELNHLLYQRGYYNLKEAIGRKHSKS

[5] = inhibition of PAO1 biofilm formation – strain PAO1, LB-PBS medium, absorbance 600 nm, primary screen (AID 1176); settings: P. aeruginosa PAO1 growth/biofilm, A600, 12 h; higher = more signal
[6] = growth modulation of vineyard yeast isolate – strain RM11-1a, OD600, basal, 24 h, primary screen (AID 1177);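 note: cultures grown under basal conditions with no added stressor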; settings: S. cerevisiae RM11-1a growth, OD600, 24 h; higher = more signal, called active from +8 up or from −8 down
[7] = growth of efflux-deficient E. coli DRC39 – strain DRC39, OD650, 24 h, E. coli filamentation inducers, primary screen (AID 1178);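 note: growth measured as culture turbidity by optical density at 650 nm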; settings: E. coli DRC39 acrAB, higher = more signal, called active from +8 up or from −8 down
[8] = growth of efflux-deficient E. coli DRC39 – strain DRC39, OD650, 48 h, E. coli filamentation inducers, primary screen (AID 1179);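 note: screen aims at cell division blockers that make cells filament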; settings: E. coli DRC39 delta-acrAB growth, higher = more signal, called active from +8 up or from −8 down
[9] = viability profiling in RPMI8226 myeloma cells – cell-based, resazurin fluorescence, basal, 24 h, PK04 Diversity Set, profiling panel (AID 1180); settings: higher = more signal;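 note: RPMI8826 multiple myeloma cell line at 5000 cells per well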
[10] = molecular target: E3 ubiquitin-protein ligase XIAP (Homo sapiens) (UniProt P98170); assay: small molecules binding XIAP protein – biophysical, small-molecule microarray, fluorescence 635 nm, primary screen (AID 1181); settings: higher = more signal;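 note: score merges 667 nm emission and signal to noise over triplicate slides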
Sequence of E3 ubiquitin-protein ligase XIAP (Homo sapiens) (P98170 whole entry, looked up, the tested form may be a part): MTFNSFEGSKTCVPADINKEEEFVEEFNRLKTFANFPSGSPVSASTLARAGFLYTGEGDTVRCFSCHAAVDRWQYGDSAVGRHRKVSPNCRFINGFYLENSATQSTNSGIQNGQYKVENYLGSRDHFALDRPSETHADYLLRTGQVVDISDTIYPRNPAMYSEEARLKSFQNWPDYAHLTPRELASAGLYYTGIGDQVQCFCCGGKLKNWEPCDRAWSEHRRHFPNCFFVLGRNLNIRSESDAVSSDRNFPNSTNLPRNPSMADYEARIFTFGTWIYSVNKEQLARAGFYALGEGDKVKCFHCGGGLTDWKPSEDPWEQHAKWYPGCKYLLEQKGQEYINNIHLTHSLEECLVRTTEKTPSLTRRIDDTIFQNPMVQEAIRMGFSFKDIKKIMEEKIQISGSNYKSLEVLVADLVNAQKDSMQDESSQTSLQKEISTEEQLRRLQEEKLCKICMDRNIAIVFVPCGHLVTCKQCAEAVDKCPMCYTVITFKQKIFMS

[11] = tested on: XIP peptide (Xip251-270) binding; assay: XIP fragment 251-270 binding compounds – biochemical, small-molecule microarray, fluorescence 635/667 nm, 0.1 µg/mL protein, primary screen (AID 1182); settings: fluorescent protein binding, 635 nm, higher = more signal, called active from +8 up or from −8 down
[12] = tested on: XIP peptide (Xip251-270); assay: compounds binding XIP fragment 251-270 – biochemical, small-molecule microarray, fluorescence 635/667 nm, 0.5 µg/mL protein, primary screen (AID 1183); settings: fluorescence 635 nm, higher = more signal
[13] = blood-stage malaria parasite viability loss – strain 3D7, DAPI fluorescence, 100 nL, primary screen (AID 1184);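 note: parasites grown inside human red blood cells in medium with human serum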; settings: P. falciparum 3D7 growth, 3 d, higher = more signal
[14] = molecular target: Homeobox protein Hox-A13 (Mus musculus) (UniProt Q62424); assay: disruptors of Hoxa13 oligonucleotide interaction – biochemical, fluorescence polarization, labeled oligonucleotide, primary screen (AID 1185); settings: Hoxa13:DNA binding, 15 min, higher = more signal, called active from +8 up or from −8 down
Sequence of Homeobox protein Hox-A13 (Mus musculus) (Q62424 whole entry, looked up): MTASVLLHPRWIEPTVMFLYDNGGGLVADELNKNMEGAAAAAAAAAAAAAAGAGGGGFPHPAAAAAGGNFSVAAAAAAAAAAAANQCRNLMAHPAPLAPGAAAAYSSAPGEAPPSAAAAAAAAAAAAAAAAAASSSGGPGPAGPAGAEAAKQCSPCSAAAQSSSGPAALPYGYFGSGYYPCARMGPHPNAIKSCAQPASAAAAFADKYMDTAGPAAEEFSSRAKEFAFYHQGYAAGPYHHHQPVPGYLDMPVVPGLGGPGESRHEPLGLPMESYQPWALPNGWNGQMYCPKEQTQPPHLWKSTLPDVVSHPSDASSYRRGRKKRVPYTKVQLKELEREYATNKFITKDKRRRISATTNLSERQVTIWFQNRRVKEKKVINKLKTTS

[15] = blockers of DNA damage checkpoint Chk1 activation – imaging, HeLa, hydroxyurea, phospho-Chk1 antibody, percent positive cells, primary screen (AID 1186); settings: hydroxyurea-induced phospho-Chk1 immunofluorescence imaging, higher = more signal
[16] = blockers of DNA damage checkpoint Chk1 activation – imaging, HeLa, hydroxyurea, phospho-Chk1 nuclear intensity, primary screen (AID 1187); settings: hydroxyurea-induced phospho-Chk1 immunofluorescence imaging, higher = more signal

SMILES | z-score [1] | z-score [2] | z-score [3] | composite z-score [4] | z-score [5] | z-score [6] | z-score [7] | z-score [8] | z-score [9] | composite z-score [10] | composite z-score [11] | composite z-score [12] | z-score [13] | z-score [14] | z-score [15] | z-score [16]
CC(=O)NCCCC[C@@H]1NC(=O)[C@H]2C[C@@H](C(=O)NCCCCCNC(=O)CS)[C@@H](c3ccc(O)cc3)N2C1=O | -0.0321 | 1.14 (inactive) | 0.0985 (inactive) | 0.452 (inactive) | 0.395 (inactive) | 0.949 (inactive) | -0.553 (inactive) | -0.574 (inactive) | -0.213 | 0.0503 | 0.184 (inactive) | 0.805 | 0.147 | -3.02 (inactive) | 0.0401 (inactive) | 0.176 (inactive)
C#CCN1[C@@H](Cc2ccc(O)cc2)C(=O)O[C@H](Cc2ccccc2)[C@@H]1/C=C/C1CC1 | -1.9 | -2.19 (inactive) | -1.08 (inactive) | -0.652 (inactive) | -0.353 (inactive) | 0.168 (inactive) | 0.75 (inactive) | 0.665 (inactive) | -1.21 | 0.0664 | -0.111 (inactive) | 0.0549 | 0.32 | -5.26 (inactive) | -0.473 (inactive) | -0.542 (inactive)
O=C(O)[C@H](Cc1ccccc1)n1cc(-c2ccccc2)nn1 | 0.562 | 0.0419 (inactive) | 0.0284 (inactive) | -0.0341 (inactive) | 0.738 (inactive) | -0.14 (inactive) | -0.0353 (inactive) | -0.202 (inactive) | -0.46 | 0.0812 | -0.152 (inactive) | 0.297 | 0.0447 | -1.17 (inactive) | 0.425 (inactive) | -0.0072 (inactive)
CCOC(=O)C[C@H]1[C@H](OC(=O)c2ccc(-c3ccccc3)cc2)[C@@H](NC(=O)c2ccccc2)c2cc(OCCCO)ccc2N1C(=O)c1ccc2ccccc2n1 | -0.471 | 0.171 (inactive) | -0.397 (inactive) | -0.12 (inactive) | -0.17 (inactive) | -0.888 (inactive) | 0.27 (inactive) | 0.256 (inactive) | -0.258 | 0.132 | 0.304 (inactive) | 0.0388 | 1.24 | -1.19 (inactive) | -0.0348 (inactive) | -0.234 (inactive)
CC(CO)N1C(=O)[C@@H]2C3C(=O)OCCC/C=C\[C@H]3OC23C=CCN(CCN2CCOCC2)C(=O)[C@@H]13 (some centres undefined) | -0.167 | -0.193 (inactive) | -0.72 (inactive) | -0.387 (inactive) | 0.053 (inactive) | -0.137 (inactive) | 0.218 (inactive) | 0.685 (inactive) | -0.784 | 1.01 | -0.134 (inactive) | -0.0838 | 0.339 | -4.25 (inactive) | -0.957 (inactive) | -1.88 (inactive)
O=C(O)[C@@]1(CCS(=O)(=O)c2ccccc2)N=C(c2ccc(OCCCO)cc2)O[C@H]1c1ccccc1 | 0.489 | -1.11 (inactive) | 0.409 (inactive) | -0.0555 (inactive) | -1.27 (inactive) | -0.357 (inactive) | 0.28 (inactive) | -0.275 (inactive) | 1.26 | 0.0952 | 1.15 (inactive) | 0.392 | -0.471 | -5.76 (inactive) | 0.0733 (inactive) | 0.0816 (inactive)
C=CC[C@]1(C(N)=O)COC(c2ccc(OCCCO)cc2)=N1 | 1.4 | 0.412 (inactive) | -0.801 (inactive) | 0.94 (inactive) | -0.814 (inactive) | 0.75 (inactive) | 1.12 (inactive) | 1.83 (inactive) | 0.679 | -0.095 | -0.539 (inactive) | -0.0487 | 0.668 | -0.063 (inactive) | -0.551 (inactive) | -0.351 (inactive)
O=C1NC(=O)C2C1C=CC(C(O)C1CC=CCC1)N2Nc1ccccn1 (centres undefined) | -1.16 | 1.05 (inactive) | -1.35 (inactive) | 1.07 (inactive) | 0.916 (inactive) | 0.636 (inactive) | -0.857 (inactive) | -0.0662 (inactive) | -1.57 | 0.0512 | 0.467 (inactive) | 0.362 | 0.45 | -0.315 (inactive) | 0.113 (inactive) | -0.22 (inactive)
OCCCC1=CC(C2CC2)N(Cc2cccc(OC(F)(F)F)c2)CC1 (centres undefined) | 0.702 | -1.85 (inactive) | 0.171 (inactive) | -3.08 (inactive) | -0.517 (inactive) | 0.345 (inactive) | 0.425 (inactive) | 0.327 (inactive) | 0.365 | 0.324 | 0.0736 (inactive) | 0.492 | -1.76 | -4.21 (inactive) | -0.245 (inactive) | 0.143 (inactive)
O=C(NC1CC1)[C@@H]1c2ccccc2C(=O)N(Cc2cc(F)cc(C(F)(F)F)c2)[C@H]1c1ccc(CO)cc1 | 0.672 | -0.626 (inactive) | -0.24 (inactive) | -0.323 (inactive) | 0.373 (inactive) | -0.953 (inactive) | 0.678 (inactive) | -0.664 (inactive) | -0.0559 | -0.0527 | -0.414 (inactive) | 0.716 | -0.247 | -3.5 (inactive) | 0.135 (inactive) | -0.0928 (inactive)
COCC(=C=CC[C@H](O)c1cccc(OCCO)c1)C[C@H](O)c1cc(Cl)cc(Cl)c1O | 1.13 | -2.5 (inactive) | 0.685 (inactive) | -0.492 (inactive) | 0.625 (inactive) | 0.337 (inactive) | 0.679 (inactive) | 0.477 (inactive) | 0.159 | -0.0669 | 0.378 (inactive) | 0.825 | -0.366 | -4.71 (inactive) | 0.144 (inactive) | 0.532 (inactive)
Cc1ccc(S(=O)(=O)N2C[C@@H](C(=O)O)[C@H](Sc3ccccc3)C[C@H]2c2ccccc2)cc1 | -0.199 | -0.638 (inactive) | -0.26 (inactive) | -1.43 (inactive) | 0.409 (inactive) | -0.339 (inactive) | -0.529 (inactive) | -1.55 (inactive) | -0.911 | -0.303 | 0.117 (inactive) | 0.779 | -0.0652 | -7 (inactive) | 0.442 (inactive) | 0.283 (inactive)
C=CCN1C(=O)[C@]2(O[C@H](CCO)[C@@H]([Si](C)(C)c3ccc(OC)cc3)[C@@H]2C)c2cc(N(C=O)c3ccccc3)ccc21 | -6 | 1.14 (inactive) | -8.61 (active) | 0.637 (inactive) | 0.0245 (inactive) | 3.98 (inactive) | 1.72 (inactive) | 0.905 (inactive) | -6.23 | -0.0189 | 1.94 (inactive) | 0.749 | -2.52 | -3.67 (inactive) | -1.11 (inactive) | -0.984 (inactive)
COc1ccc([C@H]2C[C@H]3C(I)=C[C@@H]2C(=O)[C@]32CO2)cc1 | 0.91 | -9.78 (active) | -0.306 (inactive) | -0.174 (inactive) | 0.167 (inactive) | -1.14 (inactive) | 1.73 (inactive) | 0.344 (inactive) | 0.867 | 0.288 | -0.344 (inactive) | 0.68 | 0.456 | -1.41 (inactive) | 0.125 (inactive) | -0.217 (inactive)
C[N+](C)(C)CCCC[C@@H]1NC(=O)[C@H]2C[C@@H](C(=O)NCCCCCCNC(=O)CS)[C@@H](c3ccc(O)cc3)N2C1=O | -0.935 | 0.123 (inactive) | -0.476 (inactive) | 0.0966 (inactive) | -0.0059 (inactive) | -0.0807 (inactive) | 0.0109 (inactive) | -0.643 (inactive) | -0.862 | -0.0272 | 0.945 (inactive) | -0.502 | 0.0331 | -2.68 (inactive) | -0.888 (inactive) | -0.233 (inactive)
CCOC(=O)C[C@H]1[C@H](OC(=O)c2ccc(C(=O)c3ccccc3)cc2)[C@@H](NC(=O)c2ccccc2)c2cc(OCCCO)ccc2N1C(=O)c1ccccc1 | -0.529 | 0.783 (inactive) | -0.224 (inactive) | -0.206 (inactive) | 0.137 (inactive) | 0.144 (inactive) | 0.158 (inactive) | 0.293 (inactive) | 0.247 | -0.0152 | -0.492 (inactive) | 0.59 | -0.263 | -1.19 (inactive) | 0.743 (inactive) | 0.943 (inactive)
C=C(CCCC)/C(=C/C[C@@H](OC(C)=O)c1ccccc1OCCO)c1cc(C(=O)OC)ccc1OC | 0.937 | -0.746 (inactive) | -0.909 (inactive) | -0.04 (inactive) | 0.367 (inactive) | 0.724 (inactive) | 1.5 (inactive) | 1.04 (inactive) | 0.627 | -0.02 | -0.0324 (inactive) | 0.906 | -2.51 | -4.39 (inactive) | -0.402 (inactive) | 0.114 (inactive)
O=C1C2C=CC(C(O)COCc3ccccc3)N(Nc3ccc([N+](=O)[O-])cc3)C2C(=O)N1c1ccccc1 (centres undefined) | 0.0505 | 0.858 (inactive) | 0.391 (inactive) | -0.262 (inactive) | 0.589 (inactive) | 0.498 (inactive) | 0.24 (inactive) | 0.613 (inactive) | 0.948 | 0.0604 | -0.183 (inactive) | -0.006 | -1.2 | -3.13 (inactive) | 0.0045 (inactive) | 0.54 (inactive)
CC(C)Cc1ccc(CN2CC[C@@H](N)C2)cc1 | 1.51 | -12.8 (active) | -1.49 (inactive) | 4.28 (inactive) | -0.271 (inactive) | -0.0782 (inactive) | 1.47 (inactive) | 0.611 (inactive) | -0.681 | -0.269 | 0.773 (inactive) | -0.0255 | -0.423 | -0.811 (inactive) | -0.939 (inactive) | -0.735 (inactive)
